This is a sample that favours compounds with a hit; in the whole collection about 2.2% have one here.
KLF5 inhibitor = KLF5 expression inhibitors, primary screen, DLD-1 cells, luminescence; 290,000 tested, 0.23% active; DLD-1 KLF5 promoter-luciferase reporter; inhibition, % at 5 µM;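 active = inhibition above a per-plate limit of that plate's mean compound inhibition plus 3 SD, cut at about 60% in these data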;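 note: 0% = DMSO wells and 100% = LY294002 at 200 µM; higher means less KLF5 promoter-driven luciferase light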
IEC-6 tox-1 = cytotoxicity in IEC-6 intestinal epithelial cells, primary screen, cytotoxicity control for KLF5 inhibitor project, cell-based, luminescence | IEC-6 cytotoxicity, luminescence viability | inhibition, % at 5 µM | 290,000 tested, 0.78% active | AID 1825, 2009;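 note: 0% = plate median of test compound wells and 100% = cytotoxic reference compound wells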
APP transl inh = inhibitors of APP translation via 5'UTR reporter, primary screen, APP 5'UTR luciferase, SH-SY5Y cells; SH-SY5Y APP 5'UTR-luciferase reporter, luminescence; inhibition, % at 2 µM; 190,000 tested, 0.82% active;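 active = inhibition above a set limit, derived from the sample mean plus 3 SD, cut at about 45% in these data; inconclusive = one replicate passes the limit while the other fails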
aSyn 5UTR inh = MLPCN primary screen, SNCA 5' untranslated region | inhibition, % (tested at 7.5 µM) | 300,000 tested, 0.82% active | alpha-synuclein 5'UTR reporter, inhibitor activity | AID 1813, 2009; in the data active = inhibition above about 60%; inconclusive = no clear call, values can overlap the other calls;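 note: H4 neuroglioblastoma cells stably carrying SNCA 5'UTR luciferase fusion; 0% = DMSO wells and 100% = positive control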
BaF3 tox = parental Ba/F3 cell viability inhibition, counter-screen for JAK2V617F inhibitor project, murine pro-B, CellTiter-Glo luminescence; inhibition, % at 5.6 µM; 220,000 tested, 1.1% active; CellTiter-Glo ATP luminescence;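 active = inhibition above a per-campaign cutoff, the mean inhibition of all tested compounds plus 3 SD, cut at about 27% in these data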;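 note: 0% = DMSO wells and 100% = JAK Inhibitor I control wells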
Ba/F3 V617F tox = reduced viability of JAK2V617F-dependent Ba/F3 cells, primary screen, JAK2V617F inhibitor project, cell-based, Ba/F3 EpoR-JAK2V617F, luminescence | ATP luminescence | inhibition, % at 5.6 µM | 220,000 tested, 1.1% active | AID 1446, 2008;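 active = inhibition above the campaign mean plus 3 SD over all tested compounds, cut at about 24% in these data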;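 note: cytokine-independent growth of Ba/F3 cells driven by EpoR plus mutant JAK2; 0% = DMSO-treated cells and 100% = JAK inhibitor I control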
KLF5 inh confirm = KLF5 expression inhibitors, confirmation, DLD-1 cells, luminescence; shares compounds with KLF5 inhibitor; DLD-1 KLF5 promoter firefly luciferase reporter; inhibition, % at 4 µM; 610 tested, 79% active; AID 1834, 2009;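 active = inhibition above a set limit taken from the earlier primary screen, cut at about 63% in these data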;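 note: 0% = DMSO wells and 100% = LY294002 at 200 µM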
IEC-6 tox-2 = cytotoxicity in rat IEC-6 cells, cytotoxicity control for KLF5 inhibitor project, cell-based, luminescence, triplicate | shares compounds with KLF5 inhibitor | IEC-6 rat intestinal cells, viability luminescence | inhibition, % at 4 µM | 610 tested, 56% active | AID 1905, 2009; in the data active = inhibition above about 23%;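 note: cells exposed to compounds for 48 hours before viability read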
IEC-6 tox confirm = cytotoxic compounds in IEC-6 epithelial cells, confirmation, cytotoxicity control, cell-based, luminescence; shares compounds with IEC-6 tox-1; IEC-6 rat intestinal epithelial viability; inhibition, % at 5 µM; 1,900 tested, 63% active; AID 1907, 2009;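 note: 0% = vehicle and 100% = reference cytotoxic drug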
* = called active by the depositor; ? = inconclusive; / = no result shown. Cut-off read from the data, not from the text of the source, unless noted: active = inhibition above about 22%; inactive = the rest.

SMILES	KLF5 inhibitor	IEC-6 tox-1	APP transl inh	aSyn 5UTR inh	BaF3 tox	Ba/F3 V617F tox	KLF5 inh confirm	IEC-6 tox-2	IEC-6 tox confirm
Cc1ccc(S(=O)(=O)Cc2ccc(C(=O)N3CCN(c4cccc(C)c4C)CC3)o2)cc1	64.0*	77.2*	/	88.5*	/	/	68.0*	56.8*	56.4*
COc1cccc(C(=O)Nc2ccccc2C(=O)NCC2CCCO2)c1 (configuration not stated)	-54.7	-1.7	/	11.2	/	/	/	/	/
CCCCCCCCCC[n+]1cccc2c3ccccc3ccc21	95.5*	52.5*	23.8	-37.4	92.0*	101.0*	65.5*	38.3*	35.7*
CN1CC(=O)Nc2ccc([N+](=O)[O-])cc2C1=O	-10.4	0.5	/	-0.9	/	/	/	/	/
Cc1ccc(NC(=O)CN2CCC(NC(=O)c3ccccc3F)CC2)cc1C	-16.8	-1.8	/	3.2	/	/	/	/	/
N#Cc1ccc(-c2cccs2)nc1SCc1cccnc1	62.4*	78.7*	/	90.3*	69.1*	73.2*	74.7*	63.9*	64.2*
NC1=NC(c2cccc(Cl)c2)N(CCc2ccc(F)cc2)C(N)=N1 (configuration not stated)	-35.9	-8.4	/	3.9	/	/	/	/	/
CCOc1ncccc1C(=O)N1CCN(c2cc(Cl)ccc2C)CC1	68.2*	81.8*	90.8*	57.0	67.8*	64.6*	77.7*	64.0*	60.8*
O=C(Nc1ccc(S(=O)(=O)N2CCOCC2)cc1)c1ccc([N+](=O)[O-])s1	/	/	/	-42.7	/	/	/	/	/
COc1cc2c(c(OC)c1OC)-c1ccc(NC(=O)c3ccccc3)c(=O)cc1[C@@H](NC(C)=O)CC2	77.3*	86.6*	/	55.1	/	/	64.5*	49.4*	48.9*
COc1ccc(OC)c(NS(=O)(=O)c2ccc(N3CCCC3=O)cc2)c1	82.9*	87.5*	95.9*	110.7*	81.2*	79.3*	82.8*	61.6*	53.2*
CCOc1ccc(N(CC(=O)Nc2ccccc2OCC)S(=O)(=O)c2c(C)noc2C)cc1	74.9*	90.4*	/	95.0*	/	/	79.4*	58.6*	54.3*
CCN(CC)c1ccc(/C=N/N=C(N)N)c(O)c1	74.7*	68.9*	92.2*	86.9*	75.3*	78.3*	77.3*	66.6*	56.9*
Cc1nn(-c2ccccc2)c(C)c1/C=N/NC(=O)c1cc(-c2ccccc2)n[nH]1	62.9*	76.8*	95.0*	82.1*	78.4*	70.8*	84.2*	65.4*	58.2*
O=C(Nc1nnc(-c2ccc3c(c2)OCCO3)o1)C1CCCCC1	-7.6	0.0	-84.8	-88.3	4.8	1.6	/	/	/
CN(C)C1=NC[C@H](Cc2ccccc2)N1CC1CCC(C(C)(C)C)CC1 (some centres not stated)	-24.0	2.8	/	-28.2	/	/	/	/	/
COc1cccc(/C=N/Nc2ccnc(=O)[nH]2)c1O	80.8*	96.8*	/	19.2	/	/	10.5	7.5	23.8*
Cc1ccc2c(c1)CCCN2C(=O)c1cc(C)on1	-8.7	-1.7	/	0.4	/	/	/	/	/
O=c1cc(-c2ccccc2)nc2cc(-c3ccc(F)cc3)[nH]n12	/	/	/	-109.4	/	/	/	/	/
CCOc1ccc(S(=O)(=O)Nc2cc(OC)ccc2OC)cc1	72.7*	89.5*	93.3*	80.7*	80.1*	80.0*	82.5*	59.4*	62.0*
O=C(Cc1n[nH]c(=O)c2ccccc12)OCC(=O)c1ccc2c(c1)OCCO2	77.0*	89.4*	94.6*	80.4*	82.2*	83.5*	65.4*	71.5*	60.3*
COc1ccc(OC)c(Nc2c3c(nc4ccccc24)CCC3)c1	64.4*	84.7*	/	105.8*	/	/	110.7*	62.6*	58.3*
COc1ccc(NC(=O)C(C)N2CCN(C)CC2)cc1 (configuration not stated)	6.1	3.3	/	7.2	/	/	/	/	/
CCOC(=O)C(CC)n1cnc2c(nnn2-c2ccc(F)cc2)c1=O (configuration not stated)	-10.1	-3.4	/	6.3	/	/	/	/	/
O=c1nccc(N/N=C/c2ccccc2O)[nH]1	87.6*	96.1*	/	-3.6	/	/	-3.6	11.5	16.2
SMILES	KLF5 inhibitor	IEC-6 tox-1	APP transl inh	aSyn 5UTR inh	BaF3 tox	Ba/F3 V617F tox	KLF5 inh confirm	IEC-6 tox-2	IEC-6 tox confirm
CCOC(=O)C(C)Oc1cccc2c(=O)n(CC(=O)NCc3ccco3)ccc12 (configuration not stated)	76.9*	77.1*	93.6*	73.0*	68.4*	77.1*	80.5*	55.5*	51.9*
COc1ccccc1NC(=O)CSc1nc(=O)n2cc(C)ccc2n1	/	/	/	7.2	/	/	/	/	/
CC(=O)Nc1ccc2c(CSc3nnc(N)s3)cc(=O)oc2c1	-3.3	1.9	/	-17.8	6.1	-2.7	/	/	/
CC1CCCN(S(=O)(=O)c2ccc(NC(=O)CNC3CCCC3)cc2)C1 (configuration not stated)	-7.4	3.4	/	0.9	/	/	/	/	/
COC(=O)c1c(C)[nH]c(C(=O)N2CCN(c3ccc(OC)cc3)CC2)c1C	-33.8	-0.7	7.3	-43.4	9.0	1.1	/	/	/
CCOc1cc(C#N)c(NC(=O)c2cccnc2)cc1OCC	73.5*	81.8*	88.9*	41.2	77.2*	84.5*	79.2*	50.4*	56.2*
CCOc1ccc2[nH]c(C(=O)N/N=C/c3ccc(OC)cc3)cc2c1	65.9*	84.4*	/	75.9*	/	/	73.3*	58.4*	58.0*
C/C(=N\NC(=O)c1c([N+](=O)[O-])c(C)nn1C)c1ccc(NC(=O)C2CCCC2)cc1	65.0*	76.7*	/	80.5*	/	/	75.7*	54.0*	64.0*
COc1ccc(OC)c(NS(=O)(=O)c2c(C)nc3sccn3c2=O)c1	-20.4	-6.3	/	4.5	/	/	/	/	/
Cc1cc2ccccn2c1C(=O)c1cc([N+](=O)[O-])cc([N+](=O)[O-])c1	3.8	3.3	-34.3	2.3	-2.7	-3.3	/	/	/
COc1cc2c(cc1OC)C(C)N(C(=O)c1cc(C)on1)CC2 (configuration not stated)	74.1*	85.4*	/	97.1*	/	/	88.6*	54.4*	54.5*
C/C(=N\NC(=O)c1c(Cl)c(C)nn1C)c1ccc(NC(=O)C2CCC2)cc1	65.3*	72.6*	/	44.0	/	/	82.8*	59.9*	52.3*
COc1cc(-c2nnc3n2N=C(c2ccccc2)CS3)cc(OC)c1OC	79.1*	76.7*	93.9*	62.8*	81.2*	73.8*	73.3*	68.5*	67.3*
COc1ccc2c(c1)sc(N)[n+]2Cc1cc(C)cc2cccnc12	69.3*	80.0*	95.2*	114.3*	79.2*	82.0*	72.9*	61.1*	63.3*

Screens as filed in PubChem.
